{"source": "PubChem BioAssay (NCATS)", "key": {"[1]": {"biological_target": "Calcium and integrin-binding protein 1 (Homo sapiens) (UniProt Q99828)", "sequence (Q99828 whole entry, looked up)": "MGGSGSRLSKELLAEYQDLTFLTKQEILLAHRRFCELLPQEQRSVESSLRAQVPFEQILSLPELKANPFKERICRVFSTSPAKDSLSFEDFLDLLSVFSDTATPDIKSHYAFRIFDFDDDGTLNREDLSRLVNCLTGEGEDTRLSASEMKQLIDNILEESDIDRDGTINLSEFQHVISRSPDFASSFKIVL", "assay": "Primary qHTS for Identification of Calcium Integrin Binding Protein 1 (CIB1) Competitor (AID 1508620);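 also: GST tagged CIB1 binding a fluorescein labelled alphaIIb integrin peptide tracer; top concentration of the series differs between compounds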", "outline": "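CIB1-GST (1 uM final) and compound incubated 15 min at room temperature before adding FITC-alphaIIb peptide tracer (100 nM final). Competition for binding read by fluorescence polarization (ex 480, em 540) after another 15 min at room temperature.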"}, "[2]": {"assay": "Primary qHTS for inhibitors of nuclear receptor binding SET domain protein 2 (NSD2) in an isogenic RCH-ACV NSD2 p.E1099K mutant (9B) (AID 1645876); also: nearly all actives have a fitted effect of over 70% in size"}, "[3]": {"biological_target": "Cytochrome P450 2C9 (Homo sapiens) (UniProt P11712)", "sequence (P11712 whole entry, looked up)": "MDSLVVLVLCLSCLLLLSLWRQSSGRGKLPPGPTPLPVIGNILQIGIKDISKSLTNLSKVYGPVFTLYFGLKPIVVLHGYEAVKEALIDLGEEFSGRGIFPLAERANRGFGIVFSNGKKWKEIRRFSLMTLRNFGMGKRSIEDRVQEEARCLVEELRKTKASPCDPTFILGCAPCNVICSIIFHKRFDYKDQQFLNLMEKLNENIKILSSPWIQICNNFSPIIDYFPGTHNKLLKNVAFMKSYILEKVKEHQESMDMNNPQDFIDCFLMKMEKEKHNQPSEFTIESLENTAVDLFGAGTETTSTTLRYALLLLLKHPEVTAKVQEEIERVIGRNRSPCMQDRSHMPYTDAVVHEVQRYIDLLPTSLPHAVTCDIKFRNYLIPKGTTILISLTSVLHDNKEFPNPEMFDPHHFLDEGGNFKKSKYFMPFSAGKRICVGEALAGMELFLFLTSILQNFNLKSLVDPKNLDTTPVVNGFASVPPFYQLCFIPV", "assay": "Cytochrome P450 family 2 subfamily C member 9 (CYP2C9) small molecule antagonists: luciferase biochemical (cell-free) qHTS assay (AID 1645842; active = well fitted curve in the direction sought with a large enough effect in the repeat runs; an effect the other way counts as inactive or inconclusive; also: potency is read from the fitted curve at half-maximal effect; nearly all actives have a fitted effect of over 55% in size)", "outline": "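Luminescence, after 20 min with luciferin detection reagent, reflected CYP2C9 turnover during a 1 h NADPH-driven reaction at 37C. Enzyme-substrate mix contained 0.4% bovine serum albumin and was preincubated with compound 10 min at room temperature.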"}, "[4]": {"assay": "Primary qHTS for inhibitors of nuclear receptor binding SET domain protein 2 (NSD2) in an RCH-ACV wild type WT cells (2C) (AID 1645877); also: nearly all actives have a fitted effect of over 70% in size"}}, "note": "Results filed as inconclusive are left out. A call without a number means that no potency is given here. Values without a mark were called inactive. Calls of active or inactive are those of the source. Unless noted, calls follow the shape of the dose curve; as a rule, active = well fitted curve in the direction sought with a large enough effect; inconclusive = small, poorly fitted or top-dose-only effect, or another doubt; inactive = no such curve, though single readings can be large; an effect the other way counts as inactive or inconclusive. *1 amine or outer side, *2 acyl side, *3 side chain or, on linkers, in order; H or OH if unused. Where a SMILES comes first, the peptide text is derived from it. [ ]: non-standard residue; d: D form. X13 = O=C(C(CC(O)CO)O[*:1])[*:2]; NMeV = CN[CH](C(=O)O)C(C)C; NMeA = CN[CH](C)C(=O)O; βAla = NCCC(=O)O"}
{"smiles": "C=C1C(O)CC2C(C(=O)O)=COC(O[C@@H]3O[C@H](COC(=O)c4ccc(O)cc4)[C@@H](O)[C@H](O)[C@H]3O)C12", "note": "(some centres not stated)", "values": [{"measurement": "Potency", "setting": "[1]", "result": "inactive"}, {"measurement": "Potency", "setting": "[2]", "result": "inactive"}]}
{"smiles": "Cc1ccc2[nH]c(=O)c(C3=NN(C(=O)CCC(=O)O)C(c4ccc(Br)cc4)C3)c(-c3ccccc3)c2c1", "note": "(configuration not stated)", "values": [{"measurement": "Potency", "setting": "[1]", "result": "inactive"}, {"measurement": "Potency", "setting": "[3]", "result": "26.8 µM (active)"}, {"measurement": "Potency", "setting": "[2]", "result": "inactive"}, {"measurement": "Potency", "setting": "[4]", "result": "inactive"}]}
{"smiles": "COC(=O)[C@H](O)[C@H]1C(C)(C)[C@H](OC(C)=O)[C@@]2(O)C(=O)[C@]1(C)C1CC[C@]3(C)C(CC(=O)O[C@H]3c3ccoc3)[C@]13O[C@@H]32", "note": "(some centres not stated)", "values": [{"measurement": "Potency", "setting": "[1]", "result": "inactive"}, {"measurement": "Potency", "setting": "[2]", "result": "inactive"}]}
{"smiles": "C=C1CC[C@@H]2C(C)(C)CCC[C@@]2(C)[C@@H]1CC/C(=C/C(=O)OC)COC(C)=O", "values": [{"measurement": "Potency", "setting": "[1]", "result": "inactive"}, {"measurement": "Potency", "setting": "[2]", "result": "inactive"}]}
{"smiles": "O=C(O)c1ccnc(-c2cc(C(=O)NCCc3ccccc3)ccn2)c1", "values": [{"measurement": "Potency", "setting": "[1]", "result": "inactive"}, {"measurement": "Potency", "setting": "[2]", "result": "inactive"}]}
{"smiles": "CC(=O)NC1CC(=O)C23C(=O)NC(Cc4c[nH]c5ccccc45)C2C(C)=C(C)C(O)C3/C=C/CC(C)/C=C(/C)C(O)C1O", "note": "(configuration not stated)", "values": [{"measurement": "Potency", "setting": "[1]", "result": "inactive"}, {"measurement": "Potency", "setting": "[2]", "result": "inactive"}]}
{"smiles": "COC1OC(OC)C(O)(CCC2(C)C(C)CCC3(C)C2CC(O)C(O)C32CO2)C1O", "note": "(configuration not stated)", "values": [{"measurement": "Potency", "setting": "[1]", "result": "inactive"}, {"measurement": "Potency", "setting": "[2]", "result": "inactive"}]}
{"smiles": "COCc1c(O)c(C(=O)O)c(C)c2c1OC(=O)c1c(C)cc(O)c(CO)c1O2", "values": [{"measurement": "Potency", "setting": "[1]", "result": "inactive"}, {"measurement": "Potency", "setting": "[2]", "result": "inactive"}]}
{"smiles": "C/C=C(\\C)C(=O)OCC1OC(OC2OC(CO)C(O)C(O)C2O)C(O)C(O)C1O", "note": "(configuration not stated)", "values": [{"measurement": "Potency", "setting": "[1]", "result": "inactive"}, {"measurement": "Potency", "setting": "[2]", "result": "inactive"}]}
{"smiles": "C=CC(C)(CCC=C(C)C)O[C@@H]1O[C@H](CO)[C@@H](O)[C@H](O)[C@H]1O", "note": "(some centres not stated)", "values": [{"measurement": "Potency", "setting": "[1]", "result": "inactive"}, {"measurement": "Potency", "setting": "[2]", "result": "inactive"}]}
{"smiles": "CC1(C(=O)O)CCCC2(C)C3CCC4CC3(CCC12)CC4(O)CO", "note": "(configuration not stated)", "values": [{"measurement": "Potency", "setting": "[1]", "result": "inactive"}, {"measurement": "Potency", "setting": "[2]", "result": "inactive"}]}
{"smiles": "O=C(OCC1=CC(Cl)C(O)C(OC(=O)c2ccccc2)C1O)c1ccccc1", "note": "(configuration not stated)", "values": [{"measurement": "Potency", "setting": "[1]", "result": "inactive"}, {"measurement": "Potency", "setting": "[2]", "result": "inactive"}]}
{"smiles": "COC(=O)C(CC1(OC(=O)C(C)C)c2ccccc2N2C(=O)C(C)(C)N(O)C21)n1cnc2ccccc2c1=O", "note": "(configuration not stated)", "values": [{"measurement": "Potency", "setting": "[1]", "result": "inactive"}, {"measurement": "Potency", "setting": "[2]", "result": "inactive"}]}
{"smiles": "C=CC1(C)CC=C2C(CCC3C(C)(C(=O)O)CCCC23C)C1", "note": "(configuration not stated)", "values": [{"measurement": "Potency", "setting": "[1]", "result": "inactive"}, {"measurement": "Potency", "setting": "[2]", "result": "inactive"}]}
{"smiles": "CCC(C)C1NC(=O)C2CCCN2C(=O)C(CC(O)CO)OC(=O)CCNC(=O)C(C)N(C)C(=O)C(C(C)C)N(C)C1=O", "note": "(configuration not stated) (cyclo([X13]PI[NMeV][NMeA][βAla]); configuration not given here)", "values": [{"measurement": "Potency", "setting": "[1]", "result": "inactive"}, {"measurement": "Potency", "setting": "[2]", "result": "inactive"}]}
{"smiles": "CO[C@H]1c2cc(C(C)C)c(O)c(O)c2[C@@]23CCCC(C)(C)C2[C@@H]1OC3=O", "note": "(some centres not stated)", "values": [{"measurement": "Potency", "setting": "[1]", "result": "inactive"}, {"measurement": "Potency", "setting": "[2]", "result": "inactive"}]}
{"smiles": "C[C@@H]1O[C@@H](O[C@H]2[C@H](OC(=O)[C@]34CCC(C)(C)C[C@H]3C3=CCC5[C@@]6(C)C[C@@H](O)[C@@H](O[C@@H]7O[C@H](CO)[C@@H](O)[C@H](O)[C@H]7O)[C@@](C)(CO)C6[C@H](O)C[C@@]5(C)[C@]3(C)CC4)OC[C@H](O)[C@@H]2O)[C@H](O)[C@H](O[C@@H]2OC[C@](O)(CO)[C@H]2O)[C@H]1O[C@@H]1OC[C@@H](O)[C@H](O[C@H]2O[C@H](C)[C@@H](O)[C@H](O)[C@@H]2O)[C@H]1O", "note": "(some centres not stated)", "values": [{"measurement": "activity change, negative = inhibition", "setting": "[1]", "result": "5.13% [at 12.4 µM]"}, {"measurement": "activity change, negative = viability loss", "setting": "[2]", "result": "-25.2% [at 9.23 µM]"}]}
{"smiles": "CC(C/C=C/C(C)(C)O)C1CCC(C)(O)C(O)C1", "note": "(configuration not stated)", "values": [{"measurement": "Potency", "setting": "[1]", "result": "inactive"}, {"measurement": "Potency", "setting": "[2]", "result": "inactive"}]}
{"smiles": "Cc1occc1C(=O)n1ccnc1", "values": [{"measurement": "Potency", "setting": "[1]", "result": "inactive"}, {"measurement": "Potency", "setting": "[2]", "result": "inactive"}]}
{"smiles": "CC(/C=C/C=C(\\C)C(=O)O[C@@H]1O[C@H](CO[C@@H]2O[C@H](CO)[C@@H](O)[C@H](O)[C@H]2O)[C@@H](O)[C@H](O)[C@H]1O)=C\\C=C\\C=C(C)\\C=C\\C=C(/C)C(=O)O[C@@H]1C[C@](O)(C(=O)O)C[C@@H](O)[C@H]1OC(=O)/C=C/c1ccc(O)c(O)c1", "values": [{"measurement": "Potency", "setting": "[1]", "result": "inactive"}, {"measurement": "activity change, negative = viability loss", "setting": "[2]", "result": "-6.13% [at 9.23 µM]"}]}
{"smiles": "CC1(C)CC2C3=CCC4[C@@]5(C)CC[C@H](OC6OCC(O)C(OC7OC(CO)C(O)C(O)C7O)C6O)C(C)(C)C5CC[C@@]4(C)[C@]3(C)C[C@H](O)[C@@]2(CO)[C@H](OC(=O)c2ccccc2)C1", "note": "(some centres not stated)", "values": [{"measurement": "Potency", "setting": "[1]", "result": "inactive"}, {"measurement": "activity change, negative = viability loss", "setting": "[2]", "result": "-12.4% [at 9.23 µM]"}]}
{"smiles": "CSC(=O)OCC1=C[C@@H]2OC(=O)C3=CO[C@@H](O[C@@H]4O[C@H](CO)[C@@H](O)[C@H](O)[C@H]4O)[C@H]1[C@@H]32", "values": [{"measurement": "Potency", "setting": "[1]", "result": "inactive"}, {"measurement": "Potency", "setting": "[2]", "result": "inactive"}]}
{"smiles": "CC1(O)CCC2C(C3C1CCC3(C)O)C2(C)C", "note": "(configuration not stated)", "values": [{"measurement": "Potency", "setting": "[1]", "result": "inactive"}, {"measurement": "Potency", "setting": "[2]", "result": "inactive"}]}
{"smiles": "C=CC(C)(O)CCC1C(C)(O)CCC2C(C)(C)CCCC21C", "note": "(configuration not stated)", "values": [{"measurement": "Potency", "setting": "[1]", "result": "inactive"}, {"measurement": "Potency", "setting": "[2]", "result": "inactive"}]}
{"smiles": "CC1=C2C(=O)C=C(CO[C@@H]3O[C@H](CO)[C@@H](O)[C@H](O)[C@H]3O)[C@@H]2[C@H]2OC(=O)[C@H](C)[C@@H]2[C@@H](O)C1", "values": [{"measurement": "Potency", "setting": "[1]", "result": "inactive"}, {"measurement": "Potency", "setting": "[2]", "result": "inactive"}]}
